Data from PMC8384837, “Expanding the binding specificity for RNA recognition by a PUF domain”.

Columns and labels:
Assay in all cases: yeast three-hybrid, YBZ-1, SC-Leu-His + 0.5 mM 3-AT, 4 days
Conditions in all cases: tags: N-Gal4 AD-HA kept; label: inside an RPR1-promoter hybrid RNA with tandem MS2 sites; ssRNA
PUM1 PUF domain R5-QRL = PUM1 PUF domain R5-QRL (Homo sapiens, UniProt Q14671 828-1176, C1007Q;Q1011L)
Method in brief: (§1)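 Sequencing with Illumina followed PCR amplification of the repeat regions from transformants grown four days on SC-Leu (input) or SC-Leu-His + 0.5 mM 3-AT (selection). The transformants were strain YBZ-1 with a LexA–MS2 coat fusion and a HIS3 reporter, carrying Pumilio-1 PUF domain libraries and matching RNA elements. The interaction score is the log change in variant frequency from input to selection, computed in log2 with a pseudocount of 1 for absent variants.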

PUM1 PUF domain R4-DYI = PUM1 PUF domain R4-DYI (Homo sapiens, UniProt Q14671 828-1176, N971D;H972Y;Q975I)
PUM1 PUF domain R4-DYI, sequence (Q14671 828-1176 N971D/H972Y/Q975I): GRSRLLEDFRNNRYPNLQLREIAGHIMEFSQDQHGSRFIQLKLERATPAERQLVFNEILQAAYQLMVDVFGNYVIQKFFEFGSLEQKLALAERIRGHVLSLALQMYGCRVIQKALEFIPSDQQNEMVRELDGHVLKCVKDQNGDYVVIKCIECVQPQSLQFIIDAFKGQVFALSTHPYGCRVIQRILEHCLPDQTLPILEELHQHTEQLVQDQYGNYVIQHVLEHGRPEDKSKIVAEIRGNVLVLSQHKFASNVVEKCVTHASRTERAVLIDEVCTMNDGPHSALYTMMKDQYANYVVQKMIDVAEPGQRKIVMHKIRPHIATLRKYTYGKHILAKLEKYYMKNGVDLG
Method in brief: as §1

PUM1 PUF domain R4-NNG = PUM1 PUF domain R4-NNG (Homo sapiens, UniProt Q14671 828-1176, H972N;Q975G)
PUM1 PUF domain R4-NNG, sequence (Q14671 828-1176 H972N/Q975G): as the sequence (Q14671 828-1176 N971D/H972Y/Q975I) above, with D144N, Y145N, I148G counted along it
Method in brief: as §1

PUM1 PUF domain R4-YHA = PUM1 PUF domain R4-YHA (Homo sapiens, UniProt Q14671 828-1176, N971Y;Q975A)
PUM1 PUF domain R4-YHA, sequence (Q14671 828-1176 N971Y/Q975A): as the sequence (Q14671 828-1176 N971D/H972Y/Q975I) above, with D144Y, Y145H, I148A counted along it
Method in brief: as §1

PUM1 PUF domain R3-LHH = PUM1 PUF domain R3-LHH (Homo sapiens, UniProt Q14671 828-1176, C935L;R936H;Q939H)
PUM1 PUF domain R3-LHH, sequence (Q14671 828-1176 C935L/R936H/Q939H): as the sequence (Q14671 828-1176 N971D/H972Y/Q975I) above, with C108L, R109H, Q112H, D144N, Y145H, I148Q counted along it
Method in brief: as §1

PUM1 PUF domain R3-QRA = PUM1 PUF domain R3-QRA (Homo sapiens, UniProt Q14671 828-1176, C935Q;Q939A)
PUM1 PUF domain R3-QRA, sequence (Q14671 828-1176 C935Q/Q939A): as the sequence (Q14671 828-1176 N971D/H972Y/Q975I) above, with C108Q, Q112A, D144N, Y145H, I148Q counted along it
Method in brief: as §1

PUM1 PUF domain R3-QRV = PUM1 PUF domain R3-QRV (Homo sapiens, UniProt Q14671 828-1176, C935Q;Q939V)
PUM1 PUF domain R3-QRV, sequence (Q14671 828-1176 C935Q/Q939V): as the sequence (Q14671 828-1176 N971D/H972Y/Q975I) above, with C108Q, Q112V, D144N, Y145H, I148Q counted along it
Method in brief: as §1

PUM1 PUF domain R5-LYA = PUM1 PUF domain R5-LYA (Homo sapiens, UniProt Q14671 828-1176, C1007L;R1008Y;Q1011A)
PUM1 PUF domain R5-LYA, sequence (Q14671 828-1176 C1007L/R1008Y/Q1011A): as the sequence (Q14671 828-1176 N971D/H972Y/Q975I) above, with D144N, Y145H, I148Q, C180L, R181Y, Q184A counted along it
Method in brief: as §1

PUM1 PUF domain R7-QPR = PUM1 PUF domain R7-QPR (Homo sapiens, UniProt Q14671 828-1176, S1079Q;N1080P;E1083R)
PUM1 PUF domain R7-QPR, sequence (Q14671 828-1176 S1079Q/N1080P/E1083R): as the sequence (Q14671 828-1176 N971D/H972Y/Q975I) above, with D144N, Y145H, I148Q, S252Q, N253P, E256R counted along it
Method in brief: as §1

PUM1 PUF domain R4-PFT = PUM1 PUF domain R4-PFT (Homo sapiens, UniProt Q14671 828-1176, N971P;H972F;Q975T)
PUM1 PUF domain R4-PFT, sequence (Q14671 828-1176 N971P/H972F/Q975T): as the sequence (Q14671 828-1176 N971D/H972Y/Q975I) above, with D144P, Y145F, I148T counted along it
Method in brief: as §1

PUM1 PUF domain R5-QRL, sequence (Q14671 828-1176 C1007Q/Q1011L): as the sequence (Q14671 828-1176 N971D/H972Y/Q975I) above, with D144N, Y145H, I148Q, C180Q, Q184L counted along it

Which binding signal (PUM1 PUF domain R5-QRL) does the source give for “GGCUAGAACUAGUGGAUCCCCCGGCGCCCGGCGGCUCGAGCCCGGGUAAGUGUGAAUAGUCUGCAUGCCGCCGGGCGCCAUGCCUGCAGGUCGACUCUAGAAAACAUG” here?
Its binding signal is 3.22 log2 enrichment (interaction score).

With “GGCUAGAACUAGUGGAUCCCCCGGCGCCCGGCGGCUCGAGCCCGGGUAAGUGUAUAUAGUCUGCAUGCCGCCGGGCGCCAUGCCUGCAGGUCGACUCUAGAAAACAUG” as the sequence, how does the binding signal (PUM1 PUF domain R4-DYI) read?
The binding signal was 6.31 log2 enrichment (interaction score).

What about the binding signal (PUM1 PUF domain R4-NNG) of the same sequence?
The binding signal was 4.95 log2 enrichment (interaction score).

And the binding signal (PUM1 PUF domain R4-YHA)?
Its binding signal is 3.12 log2 enrichment (interaction score).

Which results are given for “GGCUAGAACUAGUGGAUCCCCCGGCGCCCGGCGGCUCGAGCCCGGGUAAGUGUAAGUAGUCUGCAUGCCGCCGGGCGCCAUGCCUGCAGGUCGACUCUAGAAAACAUG”?
binding signal (PUM1 PUF domain R3-LHH): 5.47 log2 enrichment (interaction score); binding signal (PUM1 PUF domain R3-QRA): 3.67 log2 enrichment (interaction score); binding signal (PUM1 PUF domain R3-QRV): 3.59 log2 enrichment (interaction score)

Which binding signal (PUM1 PUF domain R5-LYA) does the source give for “GGCUAGAACUAGUGGAUCCCCCGGCGCCCGGCGGCUCGAGCCCGGGUAAGUGUUAAUAGUCUGCAUGCCGCCGGGCGCCAUGCCUGCAGGUCGACUCUAGAAAACAUG” here?
Its binding signal is 3.15 log2 enrichment (interaction score).

Which binding signal (PUM1 PUF domain R3-QRA) does the source give for “GGCUAGAACUAGUGGAUCCCCCGGCGCCCGGCGGCUCGAGCCCGGGUAAGUGUAAUUAGUCUGCAUGCCGCCGGGCGCCAUGCCUGCAGGUCGACUCUAGAAAACAUG” here?
Its binding signal is 2.85 log2 enrichment (interaction score).

What about the binding signal (PUM1 PUF domain R3-QRV) of the same sequence?
Its binding signal is 2.73 log2 enrichment (interaction score).

Which binding signal (PUM1 PUF domain R4-NNG) does the source give for “GGCUAGAACUAGUGGAUCCCCCGGCGCCCGGCGGCUCGAGCCCGGGUAAGUGUACAUAGUCUGCAUGCCGCCGGGCGCCAUGCCUGCAGGUCGACUCUAGAAAACAUG” here?
The binding signal was 1.82 log2 enrichment (interaction score).

How did the binding signal (PUM1 PUF domain R7-QPR) turn out when “GGCUAGAACUAGUGGAUCCCCCGGCGCCCGGCGGCUCGAGCCCGGGUAAGUUUAAAUAGUCUGCAUGCCGCCGGGCGCCAUGCCUGCAGGUCGACUCUAGAAAACAUG” was run?
The binding signal was 5.06 log2 enrichment (interaction score).

What does the source list for “GGCUAGAACUAGUGGAUCCCCCGGCGCCCGGCGGCUCGAGCCCGGGUAAGUGUAAAUAGUCUGCAUGCCGCCGGGCGCCAUGCCUGCAGGUCGACUCUAGAAAACAUG”?
binding signal (PUM1 PUF domain R4-PFT): 5.31 log2 enrichment (interaction score); binding signal (PUM1 PUF domain R5-LYA): 3.54 log2 enrichment (interaction score); binding signal (PUM1 PUF domain R5-QRL): 3.37 log2 enrichment (interaction score)

With “GGCUAGAACUAGUGGAUCCCCCGGCGCCCGGCGGCUCGAGCCCGGGUAAGUCUAAAUAGUCUGCAUGCCGCCGGGCGCCAUGCCUGCAGGUCGACUCUAGAAAACAUG” as the sequence, how does the binding signal (PUM1 PUF domain R7-QPR) read?
Its binding signal is 1.84 log2 enrichment (interaction score).
